# Activity calls are given as the source filed them.
# How the values were obtained:
# [1] = tested on: PRMT1 (protein arginine N-methyltransferase 1); assay: small molecules binding arginine methyltransferase PRMT1 – biochemical, small-molecule microarray, 635 nm fluorescence, primary screen (AID 1088); details: higher = more signal;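 also: binding of Prmt1 protein to compounds spotted on small-molecule microarray slides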
# [2] = growth effects on S. cerevisiae YJM789 – YJM789 clinical isolate, OD600, 24 h, basal, primary screen (AID 1089); details: higher = more signal, called active from +8 up or from −8 down;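 also: growth of clinical yeast isolate S. cerevisiae YJM 789 seeded 1000 cells per well; test concentration not given here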
# [3] = S. pombe growth modifiers, basal conditions – strain 972, OD600, 24 h, no modulator, primary screen (AID 1090);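 also: basal condition with compound alone and no growth modifier present; test concentration not given here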; details: S. pombe 972 growth, higher = more signal, called active from +8 up or from −8 down
# [4] = budding yeast growth modifiers under rapamycin – strain BY4716, OD600, 96 h, primary screen (AID 1091); also: test concentration not given here; details: S. cerevisiae BY4716 + rapamycin, higher = more signal, called active from +8 up or from −8 down
# [5] = target: Torsin-1A-interacting protein 2 (Homo sapiens) (UniProt Q8NFQ8); assay: small molecules binding lysate-expressed LULL1 – cell lysate, human LULL1 lysate, 635/667 nm fluorescence, primary screen (AID 1092); details: small-molecule microarray, hLULL1 lysate binding, 635 nm fluorescence; higher = more signal;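 also: probe is lysate of COS7 cells overexpressing human LULL1; score merges per-feature 667 nm fluorescence with signal-to-noise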
# Torsin-1A-interacting protein 2 (Homo sapiens), sequence (Q8NFQ8 whole entry, looked up): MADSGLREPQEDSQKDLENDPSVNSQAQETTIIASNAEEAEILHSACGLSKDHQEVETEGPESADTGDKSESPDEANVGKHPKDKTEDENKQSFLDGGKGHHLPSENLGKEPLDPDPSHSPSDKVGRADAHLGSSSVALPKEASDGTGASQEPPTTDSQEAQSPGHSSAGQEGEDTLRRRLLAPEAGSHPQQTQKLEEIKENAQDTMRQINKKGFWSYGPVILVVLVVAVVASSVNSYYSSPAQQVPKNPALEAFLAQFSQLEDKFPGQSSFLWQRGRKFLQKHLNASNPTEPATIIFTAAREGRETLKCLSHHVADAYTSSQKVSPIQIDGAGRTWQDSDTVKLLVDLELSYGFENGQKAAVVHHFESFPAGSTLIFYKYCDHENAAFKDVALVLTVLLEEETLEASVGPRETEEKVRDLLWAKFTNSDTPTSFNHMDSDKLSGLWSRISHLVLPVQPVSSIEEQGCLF
# [6] = optical density change of DRC41 E. coli – strain DRC41, OD650, 24 h, E. coli filamentation project, primary screen (AID 1093);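 also: MC1000 strain lacking acrAB efflux and sulA so SOS filamentation is blocked; test concentration not given here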; details: E. coli DRC41 growth, higher = more signal, called active from +8 up or from −8 down
# [7] = probe aLefty2 binding to arrayed compounds – biochemical, biotinylated probe, 635/667 nm fluorescence, primary screen (AID 1094); details: small-molecule microarray, higher = more signal;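 also: score merges spot fluorescence near 667 nm with spot signal-to-noise ratio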
# [8] = tested on: Noggin (protein binding on small-molecule microarray); assay: small molecules binding Noggin protein – biochemical, 635/667 nm fluorescence, primary screen (AID 1095); details: 635 nm fluorescence, higher = more signal;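 also: score merges 667 nm feature fluorescence with signal to noise over triplicate slides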
# [9] = target: Neurogenic locus notch homolog protein 3 (Homo sapiens) (UniProt Q9UM47); assay: small molecules binding NOTCH3 protein – biochemical, 635/667 nm fluorescence, primary screen (AID 1096); details: small-molecule microarray, 635 nm fluorescence, higher = more signal
# Neurogenic locus notch homolog protein 3 (Homo sapiens), sequence (Q9UM47 whole entry, looked up): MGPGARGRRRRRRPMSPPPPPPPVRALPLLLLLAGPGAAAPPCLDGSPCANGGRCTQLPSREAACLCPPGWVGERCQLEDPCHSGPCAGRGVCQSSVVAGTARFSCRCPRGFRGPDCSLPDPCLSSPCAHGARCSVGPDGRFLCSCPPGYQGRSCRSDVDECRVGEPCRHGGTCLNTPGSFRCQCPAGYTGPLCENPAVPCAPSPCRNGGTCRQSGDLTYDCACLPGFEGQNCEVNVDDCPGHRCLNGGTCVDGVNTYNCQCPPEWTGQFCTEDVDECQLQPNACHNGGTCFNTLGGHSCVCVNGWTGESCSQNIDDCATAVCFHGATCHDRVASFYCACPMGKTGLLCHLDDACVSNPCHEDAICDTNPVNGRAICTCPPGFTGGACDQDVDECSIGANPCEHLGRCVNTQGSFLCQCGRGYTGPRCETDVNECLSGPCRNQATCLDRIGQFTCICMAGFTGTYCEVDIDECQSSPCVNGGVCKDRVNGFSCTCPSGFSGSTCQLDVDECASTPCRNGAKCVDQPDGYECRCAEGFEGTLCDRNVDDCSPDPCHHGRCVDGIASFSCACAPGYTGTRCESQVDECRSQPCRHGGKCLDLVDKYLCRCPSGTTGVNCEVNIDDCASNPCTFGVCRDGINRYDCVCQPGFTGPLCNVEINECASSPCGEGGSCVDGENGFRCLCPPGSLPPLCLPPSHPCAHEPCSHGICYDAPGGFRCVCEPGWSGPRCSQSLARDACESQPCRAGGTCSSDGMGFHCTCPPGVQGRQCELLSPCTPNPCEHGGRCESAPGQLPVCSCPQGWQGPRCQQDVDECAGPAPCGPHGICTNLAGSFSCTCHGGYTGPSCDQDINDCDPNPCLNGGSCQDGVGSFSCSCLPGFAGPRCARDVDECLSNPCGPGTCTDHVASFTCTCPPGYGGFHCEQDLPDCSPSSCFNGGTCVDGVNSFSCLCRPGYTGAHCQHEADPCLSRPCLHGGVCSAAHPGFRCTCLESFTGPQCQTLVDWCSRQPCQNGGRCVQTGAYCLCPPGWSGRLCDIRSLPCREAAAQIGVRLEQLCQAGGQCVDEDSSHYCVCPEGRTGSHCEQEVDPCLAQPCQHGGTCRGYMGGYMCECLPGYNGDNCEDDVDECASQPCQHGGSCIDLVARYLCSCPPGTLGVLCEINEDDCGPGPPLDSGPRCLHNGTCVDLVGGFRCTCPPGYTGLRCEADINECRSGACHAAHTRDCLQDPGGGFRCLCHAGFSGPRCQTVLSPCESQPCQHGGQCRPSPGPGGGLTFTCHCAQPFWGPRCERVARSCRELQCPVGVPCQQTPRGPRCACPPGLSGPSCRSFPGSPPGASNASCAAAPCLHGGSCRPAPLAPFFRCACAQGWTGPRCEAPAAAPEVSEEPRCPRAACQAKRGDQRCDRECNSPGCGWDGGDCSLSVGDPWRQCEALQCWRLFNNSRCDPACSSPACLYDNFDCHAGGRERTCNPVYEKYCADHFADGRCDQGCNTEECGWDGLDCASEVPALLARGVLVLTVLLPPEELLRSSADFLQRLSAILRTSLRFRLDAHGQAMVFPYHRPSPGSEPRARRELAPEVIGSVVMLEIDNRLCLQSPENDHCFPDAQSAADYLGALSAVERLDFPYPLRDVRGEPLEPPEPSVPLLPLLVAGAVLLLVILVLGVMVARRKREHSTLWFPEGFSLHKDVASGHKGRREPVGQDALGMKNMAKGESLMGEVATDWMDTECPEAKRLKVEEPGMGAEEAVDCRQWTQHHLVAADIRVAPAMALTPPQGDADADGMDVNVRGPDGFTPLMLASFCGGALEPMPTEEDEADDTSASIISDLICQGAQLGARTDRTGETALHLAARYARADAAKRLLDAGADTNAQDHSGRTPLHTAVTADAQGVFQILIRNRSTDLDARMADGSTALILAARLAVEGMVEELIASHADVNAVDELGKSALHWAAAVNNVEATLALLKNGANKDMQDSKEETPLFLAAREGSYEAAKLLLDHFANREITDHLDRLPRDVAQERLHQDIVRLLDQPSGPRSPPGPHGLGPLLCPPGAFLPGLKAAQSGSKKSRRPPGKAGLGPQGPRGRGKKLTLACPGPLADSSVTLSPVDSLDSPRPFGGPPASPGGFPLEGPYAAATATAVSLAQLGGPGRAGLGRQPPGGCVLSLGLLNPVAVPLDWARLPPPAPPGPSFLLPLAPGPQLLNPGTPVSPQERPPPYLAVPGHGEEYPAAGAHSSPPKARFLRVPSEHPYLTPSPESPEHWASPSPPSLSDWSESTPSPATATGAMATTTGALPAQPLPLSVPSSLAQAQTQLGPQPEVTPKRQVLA
# [10] = probe aEGFR binding to arrayed compounds – biochemical, biotinylated probe, 635/667 nm fluorescence, primary screen (AID 1097); details: small-molecule microarray, higher = more signal;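 also: probe is a biotinylated anti-EGFR antibody binding compounds printed on slides; score combines fluorescence near 667 nm and signal to noise of each spot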
# [11] = tested on: Plasmodium falciparum Sir2 (PF13_0152, Sir2A); assay: Plasmodium falciparum Sir2A binding compounds – biochemical, small-molecule microarray, 635 nm fluorescence, primary screen (AID 1098); details: fluorescence 635 nm, higher = more signal;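 also: score merges spot fluorescence intensity with its signal-to-noise ratio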
# [12] = probe aDKK1 binding to arrayed compounds – biochemical, biotinylated probe, 635/667 nm fluorescence, primary screen (AID 1099); details: small-molecule microarray, higher = more signal;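 also: score merges 667nm spot fluorescence with signal to noise across triplicate slides; reference of the scale not given here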
# [13] = probe aCHRDL2 binding to arrayed compounds – biochemical, biotinylated probe, 635/667 nm fluorescence, primary screen (AID 1100); details: small-molecule microarray, higher = more signal
# [14] = change in splice reporter luminescence, either direction, cell-based, HEK293, spliceosome inhibition project, primary screen (AID 1101); details: HEK293 splicing luciferase reporter, 24 h, higher = more signal, called active from +8 up or from −8 down;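 also: HEK293 cells carrying a splicing-competent luciferase reporter gene; test concentration not given here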
# [15] = target: Fibroblast growth factor 10 (Homo sapiens) (UniProt O15520); assay: compounds binding fibroblast growth factor 10 – biochemical, small-molecule microarray, 635 nm fluorescence, primary screen (AID 1102); details: FGF10 binding, fluorescence 635 nm, higher = more signal
# Fibroblast growth factor 10 (Homo sapiens), sequence (O15520 whole entry, looked up): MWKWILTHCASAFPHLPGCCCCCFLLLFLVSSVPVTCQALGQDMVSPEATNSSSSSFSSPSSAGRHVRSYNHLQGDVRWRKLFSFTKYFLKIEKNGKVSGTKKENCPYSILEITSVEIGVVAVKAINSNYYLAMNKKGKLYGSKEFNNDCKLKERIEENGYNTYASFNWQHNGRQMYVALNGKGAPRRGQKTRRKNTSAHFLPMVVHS
# [16] = tested on: glycogen synthase kinase-3 (GSK3A per assay name; protocol says GSK3B); assay: compounds binding glycogen synthase kinase-3 – biochemical, small-molecule microarray, 635 nm fluorescence, GSK3A, primary screen (AID 1103); details: fluorescence 635 nm, higher = more signal; also: the record names both GSK3A and GSK3B
# [17] = target: Epidermal growth factor receptor (Homo sapiens) (UniProt P00533); assay: compounds binding epidermal growth factor receptor – biochemical, small-molecule microarray, 635 nm fluorescence, primary screen (AID 1104); details: EGFR binding, higher = more signal;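 also: score merges 667 nm emission intensity with spot signal to noise over triplicate slides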
# Epidermal growth factor receptor (Homo sapiens), sequence (P00533 whole entry, looked up): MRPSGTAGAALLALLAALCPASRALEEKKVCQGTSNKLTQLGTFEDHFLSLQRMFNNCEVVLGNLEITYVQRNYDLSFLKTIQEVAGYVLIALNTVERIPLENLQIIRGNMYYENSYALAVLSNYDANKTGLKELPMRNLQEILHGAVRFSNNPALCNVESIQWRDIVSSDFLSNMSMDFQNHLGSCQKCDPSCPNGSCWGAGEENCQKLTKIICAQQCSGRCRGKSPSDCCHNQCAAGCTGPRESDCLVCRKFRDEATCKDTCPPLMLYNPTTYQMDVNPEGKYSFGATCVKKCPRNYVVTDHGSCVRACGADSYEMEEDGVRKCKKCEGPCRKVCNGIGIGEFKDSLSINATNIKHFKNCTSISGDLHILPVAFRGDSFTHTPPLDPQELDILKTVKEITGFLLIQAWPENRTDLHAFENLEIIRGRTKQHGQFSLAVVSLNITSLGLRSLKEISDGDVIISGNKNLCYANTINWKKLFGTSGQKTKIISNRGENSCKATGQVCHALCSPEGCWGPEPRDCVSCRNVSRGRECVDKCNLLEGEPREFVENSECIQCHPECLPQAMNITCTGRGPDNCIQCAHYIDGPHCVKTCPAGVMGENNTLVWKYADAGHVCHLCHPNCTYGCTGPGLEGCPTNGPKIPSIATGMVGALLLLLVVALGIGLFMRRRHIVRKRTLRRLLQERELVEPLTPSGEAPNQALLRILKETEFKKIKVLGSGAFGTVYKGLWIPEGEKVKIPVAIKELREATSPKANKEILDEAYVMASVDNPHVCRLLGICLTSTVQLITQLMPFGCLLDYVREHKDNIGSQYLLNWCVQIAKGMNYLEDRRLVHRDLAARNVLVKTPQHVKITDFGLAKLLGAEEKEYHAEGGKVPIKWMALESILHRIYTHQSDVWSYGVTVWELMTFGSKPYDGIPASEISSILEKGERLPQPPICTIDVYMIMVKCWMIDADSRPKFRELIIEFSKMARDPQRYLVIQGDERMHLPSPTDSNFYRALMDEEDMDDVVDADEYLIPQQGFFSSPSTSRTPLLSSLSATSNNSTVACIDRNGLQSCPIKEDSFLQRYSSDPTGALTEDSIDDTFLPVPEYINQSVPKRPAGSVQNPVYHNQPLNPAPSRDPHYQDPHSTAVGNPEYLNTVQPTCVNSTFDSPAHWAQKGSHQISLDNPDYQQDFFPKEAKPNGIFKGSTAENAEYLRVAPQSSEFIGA
# [18] = target: Follistatin-related protein 3 (Homo sapiens) (UniProt O95633); assay: compounds binding follistatin-related protein 3 – biochemical, small-molecule microarray, 635 nm fluorescence, primary screen (AID 1105); details: FSTL3 binding, higher = more signal;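 also: score merges emission near 667 nm and signal to noise per printed spot across three slides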
# Follistatin-related protein 3 (Homo sapiens), sequence (O95633 whole entry, looked up): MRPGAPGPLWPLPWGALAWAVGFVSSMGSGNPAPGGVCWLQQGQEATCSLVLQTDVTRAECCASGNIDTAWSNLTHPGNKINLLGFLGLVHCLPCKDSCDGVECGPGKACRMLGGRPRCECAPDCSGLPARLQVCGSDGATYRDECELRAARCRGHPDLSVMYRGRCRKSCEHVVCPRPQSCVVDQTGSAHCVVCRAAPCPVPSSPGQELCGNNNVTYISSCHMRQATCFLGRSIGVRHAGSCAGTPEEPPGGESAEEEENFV
# [19] = target: Dickkopf-related protein 1 (Homo sapiens) (UniProt O94907); assay: small molecules binding DKK1 protein – biochemical, small-molecule microarray, 635 nm fluorescence scan, primary screen (AID 1106); details: higher = more signal;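 also: score merges emission near 667 nm with signal to noise over three replicate slides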
# Dickkopf-related protein 1 (Homo sapiens), sequence (O94907 whole entry, looked up): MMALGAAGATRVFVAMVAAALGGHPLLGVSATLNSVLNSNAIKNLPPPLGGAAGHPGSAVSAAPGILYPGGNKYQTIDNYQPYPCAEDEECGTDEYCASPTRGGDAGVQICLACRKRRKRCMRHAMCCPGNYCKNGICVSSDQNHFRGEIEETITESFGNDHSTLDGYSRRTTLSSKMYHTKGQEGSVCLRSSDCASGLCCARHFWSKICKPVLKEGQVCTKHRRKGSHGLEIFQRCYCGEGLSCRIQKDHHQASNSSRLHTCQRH
# [20] = tested on: Inhibin beta A chain (activin A); assay: small molecules binding activin A – biochemical, small-molecule microarray, 635 nm fluorescence scan, primary screen (AID 1107); details: INHBA, higher = more signal;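 also: mouse activin A protein probed at 4.33 µg/mL on printed slides; score merges bound-protein fluorescence near 667 nm with spot signal-to-noise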
smiles,measurement,setting,value
COCCCNC(=O)[C@@]1(Cc2ccccc2CN=[N+]=[N-])N=C(c2ccc(OCCCO)cc2)O[C@H]1c1ccccc1N=[N+]=[N-],composite z-score,[1],1.31
same,z-score,[2],-0.299 (inactive)
same,z-score,[3],-0.954 (inactive)
same,z-score,[4],2.08 (inactive)
same,composite z-score,[5],2.67
same,z-score,[6],2.53 (inactive)
same,composite z-score,[7],0.214
same,composite z-score,[8],0.399
same,composite z-score,[9],0.671
same,composite z-score,[10],0.525
same,composite z-score,[11],1.61
same,composite z-score,[12],1.05
same,composite z-score,[13],1.28
same,z-score,[14],-1.26 (inactive)
same,composite z-score,[15],1.35
same,composite z-score,[16],1.22
same,composite z-score,[17],0.15
same,composite z-score,[18],0.706
same,composite z-score,[19],0.0902
same,composite z-score,[20],0.542
COc1ccc(C#Cc2ccc3c(c2)[C@]2(C(=O)N3)[C@H](C(N)=O)[C@H]3C(=O)O[C@H](c4ccccc4)[C@H](c4ccccc4)N3[C@@H]2c2ccc(O)cc2)cc1,composite z-score,[1],1.56
same,z-score,[2],1.47 (inactive)
same,z-score,[3],0.107 (inactive)
same,z-score,[4],2.28 (inactive)
same,composite z-score,[5],2.94
same,z-score,[6],-0.103 (inactive)
same,composite z-score,[7],-0.0258
same,composite z-score,[8],0.176
same,composite z-score,[9],0.664
same,composite z-score,[10],0.391
same,composite z-score,[11],0.818
same,composite z-score,[12],0.153
same,composite z-score,[13],0.411
same,z-score,[14],10.5 (active)
same,composite z-score,[15],0.904
same,composite z-score,[16],0.491
same,composite z-score,[17],0.248
same,composite z-score,[18],0.313
same,composite z-score,[19],0.0346
same,composite z-score,[20],-0.116
COCCOC(=O)N1C(=O)[C@@]2(c3cc(C#CC4(O)CCCCCC4)ccc31)[C@H](C(=O)N1CCc3cc(OC)c(OC)cc3C1)[C@H]1C(=O)O[C@H](c3ccccc3)[C@H](c3ccccc3)N1[C@@H]2c1ccccc1OCCO,composite z-score,[1],1.54
same,z-score,[2],2.29 (inactive)
same,z-score,[3],1.05 (inactive)
same,z-score,[4],3.98 (inactive)
same,composite z-score,[5],1.39
same,z-score,[6],1.36 (inactive)
same,composite z-score,[7],0.226
same,composite z-score,[8],1.29
same,composite z-score,[9],1.06
same,composite z-score,[10],0.295
same,composite z-score,[11],0.517
same,composite z-score,[12],0.836
same,composite z-score,[13],0.173
same,z-score,[14],-0.461 (inactive)
same,composite z-score,[15],0.96
same,composite z-score,[16],1.3
same,composite z-score,[17],0.887
same,composite z-score,[18],1.42
same,composite z-score,[19],1.69
same,composite z-score,[20],0.701
CCC[C@@H]1C[C@@]1(CCC)[C@@H](NC(=O)c1ccco1)c1ccc(Cl)cc1,composite z-score,[1],-1.25
same,z-score,[2],0.349 (inactive)
same,z-score,[3],-0.0896 (inactive)
same,z-score,[4],0.194 (inactive)
same,composite z-score,[5],-0.825
same,z-score,[6],-1.1 (inactive)
same,composite z-score,[7],-0.149
same,composite z-score,[8],-0.174
same,composite z-score,[9],-0.625
same,composite z-score,[10],-0.165
same,composite z-score,[11],-0.585
same,composite z-score,[12],-0.0347
same,composite z-score,[13],0.762
same,z-score,[14],-3.52 (inactive)
same,composite z-score,[15],0.14
same,composite z-score,[16],-2.1
same,composite z-score,[17],-0.414
same,composite z-score,[18],-0.722
same,composite z-score,[19],-0.366
same,composite z-score,[20],0.447
COc1ccc(C(=O)Nc2ccc3c(c2)[C@]2(O[C@@H](CCO)[C@H]([Si](C)(C)c4ccc(OC)cc4)[C@H]2C)C(=O)N3Cc2ccccc2)cc1,composite z-score,[1],1.3
same,z-score,[2],0.122 (inactive)
same,z-score,[3],-3.28 (inactive)
same,z-score,[4],3.8 (inactive)
same,composite z-score,[5],0.468
same,z-score,[6],1.11 (inactive)
same,composite z-score,[7],-0.175
same,composite z-score,[8],0.78
same,composite z-score,[9],0.163
same,composite z-score,[10],-0.107
same,composite z-score,[11],0.663
same,composite z-score,[12],-0.0183
same,composite z-score,[13],-0.0221
same,z-score,[14],-3.4 (inactive)
same,composite z-score,[15],0.572
same,composite z-score,[16],0.3
same,composite z-score,[17],0.349
same,composite z-score,[18],0.393
same,composite z-score,[19],0.359
same,composite z-score,[20],1.11
CC(C)C(CO)N1C(=O)[C@@H]2[C@H]3C(=O)OCC=C[C@H]3OC23C=CCN(Cn2nnc4ccccc42)C(=O)[C@@H]13 (stereo not given in full),composite z-score,[1],-0.0697
same,z-score,[2],1.14 (inactive)
same,z-score,[3],1.13 (inactive)
same,z-score,[4],0.779 (inactive)
same,composite z-score,[5],0.704
same,z-score,[6],0.701 (inactive)
same,composite z-score,[7],-0.262
same,composite z-score,[8],-2.09
same,composite z-score,[9],-0.254
same,composite z-score,[10],-0.2
same,composite z-score,[11],0.335
same,composite z-score,[12],-0.374
same,composite z-score,[13],0.465
same,z-score,[14],0.184 (inactive)
same,composite z-score,[15],-0.777
same,composite z-score,[16],-1.05
same,composite z-score,[17],-0.851
same,composite z-score,[18],-1.41
same,composite z-score,[19],-1.18
same,composite z-score,[20],-1.33
CC(C)c1ccc(NN2C(C(O)c3cccs3)C=CC3C(=O)N(c4ccccc4)C(=O)C32)cc1 (stereo not given),composite z-score,[1],1.54
same,z-score,[2],0.354 (inactive)
same,z-score,[3],0.758 (inactive)
same,z-score,[4],0.331 (inactive)
same,composite z-score,[5],3.36
same,z-score,[6],-1.14 (inactive)
same,composite z-score,[7],0.453
same,composite z-score,[8],-0.0307
same,composite z-score,[9],1.06
same,composite z-score,[10],0.08
same,composite z-score,[11],1.02
same,composite z-score,[12],0.0558
same,composite z-score,[13],0.928
same,z-score,[14],0.356 (inactive)
same,composite z-score,[15],0.461
same,composite z-score,[16],1.31
same,composite z-score,[17],0.156
same,composite z-score,[18],1.21
same,composite z-score,[19],-0.054
same,composite z-score,[20],0.975
O=C(N1CCOCC1)[C@@]1(CCS(=O)(=O)c2ccccc2)COC(c2ccc(OCCCO)cc2)=N1,composite z-score,[1],0.988
same,z-score,[2],0.0962 (inactive)
same,z-score,[3],0.365 (inactive)
same,z-score,[4],-0.408 (inactive)
same,composite z-score,[5],3.18
same,z-score,[6],1.01 (inactive)
same,composite z-score,[7],-0.139
same,composite z-score,[8],0.0307
same,composite z-score,[9],0.0961
same,composite z-score,[10],-0.174
same,composite z-score,[11],0.495
same,composite z-score,[12],0.0641
same,composite z-score,[13],0.691
same,z-score,[14],0.122 (inactive)
same,composite z-score,[15],0.94
same,composite z-score,[16],0.443
same,composite z-score,[17],-0.935
same,composite z-score,[18],-0.827
same,composite z-score,[19],-0.899
same,composite z-score,[20],-0.704
O=C1c2ccccc2[C@](Cc2ccccc2I)(C(=O)NC2CC2)[C@H](c2ccc(CO)cc2)N1Cc1ccccc1Cl,composite z-score,[1],1.36
same,z-score,[2],0.07 (inactive)
same,z-score,[3],0.376 (inactive)
same,z-score,[4],1.57 (inactive)
same,composite z-score,[5],1.91
same,z-score,[6],-1.02 (inactive)
same,composite z-score,[7],0.349
same,composite z-score,[8],1.53
same,composite z-score,[9],0.856
same,composite z-score,[10],0.178
same,composite z-score,[11],0.453
same,composite z-score,[12],0.831
same,composite z-score,[13],0.995
same,z-score,[14],0.119 (inactive)
same,composite z-score,[15],0.652
same,composite z-score,[16],1.28
same,composite z-score,[17],-0.0191
same,composite z-score,[18],0.345
same,composite z-score,[19],0.0978
same,composite z-score,[20],1.02
